Compound activity as filed in PubChem.
HCMV antiviral – qHTS Assay for inhibitors of the human cytomegalovirus (HCMV); HFF cells, HCMV-luciferase reporter, 72 h; hits give low values; activity change, negative = inhibition, % at 57.5 µM; 410,000 tested, 4.5% active; in the data active means activity change below about -60%; inconclusive means no clear call, values can overlap the other calls; inactive means above about -39%
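After 16 h attachment at 37C, HFF cells received test compound and HCMV-luciferase (1 PFU/cell); reporter luminescence read 72 h later, data normalized against buffer-only and known inhibitor Salinomycin.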
FMDV antiviral – High Throughput Screening for Foot and Mouth Disease Virus Antivirals; FMDV antiviral cell-based qHTS; Potency, µM (doses to about 57.9 µM), without a hit: top-dose activity change, negative = inhibition, usual class: inhibitors; 410,000 tested, 1.2% active; calls by dose curve; tested in HEK293T cells; further: read-out not given here; potency means the concentration at half of the fitted maximal effect; nearly all actives have a fitted effect of over 45% in size
Lassa entry inh – qHTS for Inhibitors of binding or entry into cells for Lassa Virus. Lassa virus pseudotype entry inhibition, cell reporter. Potency, µM (top dose mostly 37.9 µM), for inactives: at the top dose activity change, negative = inhibition, most hits filed as inhibitors. 300,000 tested, 1.2% active. AID 540256, 2011; calls by dose curve; tested in HEK293 cells; further: potency means the concentration at half of the fitted maximal effect; nearly all actives have a fitted effect of over 50% in size
MARV entry inh – qHTS for inhibitors of binding or entry into cells for Marburg Virus; AID 540276, 2011; Potency, µM (titrated, usually from 37.8 µM), for inactives: top-dose activity change, negative = inhibition, actives largely listed as inhibitors; 300,000 tested, 1.8% active; Marburg virus pseudotyped entry inhibition, cell reporter; calls by dose curve; tested in HEK293 cells; further: potency means the concentration at half of the fitted maximal effect
Active calls of the source: *; ? = inconclusive; . = no result given; [ ] = dose if it differs, or a comment. Only some compounds are listed: those with a hit (about 6.2% of all), similar ones and a draw of the others. On the % scale 0 is the no-effect control and ±100 the full control effect.

SMILES	HCMV antiviral	FMDV antiviral	Lassa entry inh	MARV entry inh
CC(=O)N1CCc2cc(S(=O)(=O)NCCC(=O)N3CCN(Cc4ccccc4)CC3)ccc21	-66*	?	?	3%
Cc1sc2ncnc(N3CCC(C(=O)Nc4ccc(C#N)cc4)CC3)c2c1C	-3	?	-7%	20%
CC(Oc1ccc(Cl)cc1Cl)C(=O)Nc1ccc(N2CCN(C)CC2)cc1 (stereo not drawn)	15	-14%	?	12µM*
Cc1ccc(N(CC(=O)NC(C)(C)C)C(=O)CCC(=O)Nc2ccccn2)cc1	-25	-13%	.	.
CC1CCCC(C)N1C(=O)COC(=O)c1cc(-c2cccs2)nn1-c1ccccc1 (stereo not drawn)	-14	-13%	-10%	?
Cc1ccc(C)c(N=Cc2ccc(-c3ccc([N+](=O)[O-])cc3)o2)c1	3	-22%	?	-24%[46.1 µM]
Cc1cc(NC(=O)COC(=O)c2ccccc2NCCO)no1	-11	21%	30%	15%
O=C1NCCOC(=O)[C@@H](Cc2ccc(F)cc2)CC/C=C/C[C@@H]1CC(=O)N(CCO)Cc1ccccc1	-63*	-30%	.	.
CN(C)c1ccc(CNCCC(Cc2ccccc2)c2ccco2)cc1 (stereo not drawn)	?	-27%	?	15µM*
CC(=O)c1c(OC(=O)c2ccco2)c2ccccc2n1C	28	-1%	12%	-2%
c1ccc2c(c1)[nH]c1c(N3CCOCC3)ncnc12	-32	.	-2%	-10%
O=C(CCCn1c(=S)[nH]c2cc3c(cc2c1=O)OCO3)N1CCN(c2ccccc2)CC1	-10	-13%	-11%	9%
CCN(CC)CCOCCOC(=O)C1(c2ccccc2)CCCC1	-16	-16%	?	16µM*
CCOC(=O)c1[nH]c(C)c(C(=O)Nc2ccc3c(c2)OCCO3)c1C	-74*	0%	-3%	22%
COc1ccc(-n2c(C)cc(C(=O)C[N+]34CCN(CC3)CC4)c2C)cc1	?	-11%	1%[46.1 µM]	?
Cc1c(Cl)cccc1NC(=S)NC1CCN(Cc2ccccc2)CC1	-91*	0%	?	16µM*
O=C(NCCc1ccccc1)c1ccc(S(=O)(=O)N2CCCCC2)cc1	45	6%	.	.
CCOC(=O)N1CCN(Cc2ccc3c(c2)CN(C(=O)c2cc(-c4ccccc4)no2)CCO3)CC1	.	25µM*	.	.
CCOCCn1c(=NC(=O)c2ccc(S(=O)(=O)N3CCOCC3)cc2)sc2cc(S(N)(=O)=O)ccc21	-63*	-24%	17%[46.1 µM]	0%[46.1 µM]
N#CC1c2ccccc2-n2nncc2CN1Cc1cc(Cl)cc(Cl)c1 (stereo not drawn)	-100*	8.9µM*	.	.
O=C(COC(=O)c1ccc(F)cc1F)NCc1ccc2c(c1)OCO2	-15	1%	16%	11%
COc1cc2c(cc1OC)n(CC(=O)c1ccc(F)cc1)c(=O)n1nc(CCn3nc(C)cc3C)nc21	?	-6%	?	.
N#C/C(=C\Nc1ccccc1O)c1nc2ccccc2o1	-95*	?	?	?
CCOc1ccc(Nc2cc(C)nc3ccc(C)cc23)cc1	-74*	?	11µM*	?
CCOC(=O)C1(C(C)(C)CC)CC(CSc2nc3ccccc3[nH]2)OC1=O (stereo not drawn)	-11	0%	?	?
SMILES	HCMV antiviral	FMDV antiviral	Lassa entry inh	MARV entry inh
O=S(=O)(Nc1ccc2c(c1)nc1n2CCN(Cc2ccccc2)C1)c1ccccc1	-96*	?	-9%	3%
Cc1ccccc1CNC(=O)c1ccc2sc([C@H]3C[C@H](O)[C@@H](CO)O3)nc2c1	68	15%	.	.
CC(=O)Nc1ccc(NC(=O)COC(=O)/C(=C/c2ccccc2)n2nnnc2C)cc1	37	20µM*	?	?
COc1cc2[nH]c(=S)nc(NCc3ccccc3)c2cc1OC	4	17%	.	9%
CCOc1cc2c3c(c1)C(C)=CC(C)(C)N3C(=O)C2=O	-63*	28%	.	.
Fc1ccccc1COc1cccc(/C=N/n2cnnc2)c1	-26	-28%	17%	?
O=[N+]([O-])c1ccc(C2=CSC3=NCCN23)cc1	-23	0%	3%	13%
Cc1ccc(C(=O)Nc2ccc3c(c2)OCCO3)c(C)c1	?	?	?	1.3µM*
N#Cc1ccc(S(=O)(=O)N2CCC(N3CCCCC3)CC2)cc1	-13	-13%	-4%	-8%[46.1 µM]
Cc1csc(NC(=O)CN2C(=O)C3CC=CCC3C2=O)n1 (stereo not drawn)	0	-2%	18%	17%
CC12CS(=O)(=O)CC1SC(=S)N2c1ccccn1 (stereo not drawn)	18	-2%	-2%	0%[46.1 µM]
N#C/C(=C\c1ccc(F)cc1)C(=O)NCC1CCCO1 (stereo not drawn)	-4	9%	-9%[46.1 µM]	.
CCc1nnc(N/N=C/c2c(C)[nH]c3ccccc23)n1N	-90*	12%	.	-26%[46.1 µM]
COC(=O)c1ccc(/C=C/C(=O)c2ccc(OC)c(OC)c2)cc1	.	-21%	-22%	-2%
COc1ccc(-n2nnnc2C(c2ccccc2)N2CCC(n3c(=O)[nH]c4ccccc43)CC2)cc1 (stereo not drawn)	-18	0%	.	.
COc1ccc(-c2nc3ncccn3c2Nc2ccc3c(c2)OCCO3)cc1	91	33%	.	0%
CCCN1C(=O)c2ccccc2NC1c1ccc(Cl)c(Cl)c1 (stereo not drawn)	-14	-5%	.	.
Oc1ccc(-c2cnc(-c3ccc(O)cc3)nc2)cc1	47	?	3.2µM*	1.1µM*
CCc1c(C)sc(NC(=O)c2cc(-c3cccc(Cl)c3)on2)c1C#N	-19	-18%	-2%[46.1 µM]	-3%[46.1 µM]
COc1ccc(C=CC(=O)c2ccc(OCc3ccccc3)c(OC)c2)cc1OC	-87*	?	.	.
O=C1N=C(N2CCc3ccccc3C2)S/C1=C\c1cccc(O)c1	8	6%	21µM*	24%
Cc1ccc2c(c1)N(CCCC(=O)NCc1ccc3c(c1)OCO3)C(=O)CO2	-33	?	1%	10%
COCCCC1CCN(C(=O)C2CCC(=O)N(CCc3ccccc3)C2)CC1 (stereo not drawn)	58	26%	1%	18%
COc1ccccc1-n1c(-c2ccccc2Br)nc2ccccc2c1=O	?	0%	?	3%[46.1 µM]
Cn1cccc1C(=O)OCC(=O)NCc1ccc2c(c1)OCO2	-5	35%	.	.
SMILES	HCMV antiviral	FMDV antiviral	Lassa entry inh	MARV entry inh
COc1ccc(-n2sc3c(c2=S)-c2cc(OC)ccc2NC3(C)C)cc1	-68*	-10%	-19%	?
O=C(Nc1ccc(NC(=O)c2ccc3c(c2)OCCO3)cc1)c1ccccc1	?	30%	?	?
Cc1nnnn1/C(=C\c1ccccc1)C(=O)OCC(=O)NC1CCCCC1	8	8.9µM*	?	11µM*
O=c1[nH]ccc2c([N+](=O)[O-])cccc12	7	11%	.	.
COc1cc(N)c(Cl)cc1C(=O)OCCCN1CCCCC1	.	-16%	.	.
O=C(COC(=O)/C=C/c1ccc(OC(F)F)cc1)NCCN1C(=O)CSC1=O	47	-4%	8%	-18%[46.1 µM]
O=C(O)c1ccc(C=NNC(=O)c2ccccc2NS(=O)(=O)c2cccs2)cc1	-23	-12%	.	.
COc1ccc(CNc2ncc(-c3ccc(F)cc3)n2C)c2ccccc12	-84*	-20%	-26%[46.1 µM]	?
O=C(Nc1ccc2snnc2c1)Nc1cccc2ccccc12	-88*	21%	?	?
